# Data: PubChem BioAssay (NCATS)
# Values joined by “and” are separate entries in the source; they are usually repeats but may differ in a detail not shown here. Equal values may be shown once. Results filed as inconclusive are left out. Active and inactive are the calls of the source. Unless noted, the call rests on the fitted dose curve; in most records, active means well fitted curve in the direction sought with a large enough effect; inconclusive means small, poorly fitted or top-dose-only effect, or another doubt; inactive means no such curve, though single readings can be large; an effect the other way counts as inactive or inconclusive.
# Legend:
# [1] = biological target: Glucocorticoid receptor (Homo sapiens) (UniProt P04150); test: qHTS assay for small molecule agonists of glucocorticoid receptor signaling (AID 588532; active means well fitted curve in the direction sought with a large enough effect in the signal ratio, with a control signal flat; the % refers to the signal ratio;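 further: 100% = dexamethasone at 0.1 µM and 0% = DMSO only wells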); conditions: HeLa MMTV-bla, beta-lactamase ratio, agonist, 18 h; stronger effect = higher value; percent of dexamethasone control, DMSO zero
# Glucocorticoid receptor (Homo sapiens), sequence (P04150 whole entry, looked up): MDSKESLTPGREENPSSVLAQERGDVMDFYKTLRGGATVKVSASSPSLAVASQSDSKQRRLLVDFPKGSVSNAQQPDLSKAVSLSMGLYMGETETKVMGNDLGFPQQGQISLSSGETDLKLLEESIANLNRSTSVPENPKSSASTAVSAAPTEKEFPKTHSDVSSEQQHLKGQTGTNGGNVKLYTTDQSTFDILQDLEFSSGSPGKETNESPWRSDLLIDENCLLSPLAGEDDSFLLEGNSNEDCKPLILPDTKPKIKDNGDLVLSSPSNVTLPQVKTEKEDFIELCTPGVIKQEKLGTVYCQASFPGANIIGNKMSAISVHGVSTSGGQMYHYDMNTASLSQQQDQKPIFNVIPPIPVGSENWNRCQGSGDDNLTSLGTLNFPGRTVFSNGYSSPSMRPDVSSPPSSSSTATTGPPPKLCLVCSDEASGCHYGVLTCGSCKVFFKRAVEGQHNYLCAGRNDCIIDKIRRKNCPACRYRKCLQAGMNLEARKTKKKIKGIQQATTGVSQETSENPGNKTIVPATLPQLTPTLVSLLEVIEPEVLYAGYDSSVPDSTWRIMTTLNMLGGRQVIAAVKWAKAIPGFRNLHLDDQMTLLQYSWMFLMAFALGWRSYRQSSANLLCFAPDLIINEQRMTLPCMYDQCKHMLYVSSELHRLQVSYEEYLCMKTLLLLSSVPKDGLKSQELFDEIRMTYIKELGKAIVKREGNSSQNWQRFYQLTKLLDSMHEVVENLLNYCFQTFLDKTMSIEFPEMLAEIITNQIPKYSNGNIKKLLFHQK
# Summary of the method: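 MMTV-bla HeLa, beta-lactamase reporter; medium with 1% charcoal/dextran-stripped FBS; cpds up to 92 uM, 18 h, 37 C; CCF4 readout 460/530 nm; Hill fit → EC50, efficacy vs 0.1 uM dexamethasone = 100%.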
# [2] = qHTS assay for small molecule antagonists of peroxisome proliferator-activated receptor delta signaling (AID 588535); conditions: HEK293T PPARd-UAS-bla, beta-lactamase FRET ratio, 18 h; 460 nm channel;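 further: cells co-treated with a PPAR-delta agonist as stimulator during compound exposure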
# Summary of the method: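 GeneBLAzer PPAR-delta-UAS-bla HEK293T cells in medium with 2% charcoal/dextran FBS were preincubated 5 hrs at 37 C, then given compounds, incubated 18 hrs at 37 C, and read by CCF4 beta-lactamase fluorescence; IC50 from Hill fits.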
# [3] = biological target: Peroxisome proliferator-activated receptor gamma (Homo sapiens) (UniProt P37231); test: qHTS assay for small molecule agonists of peroxisome proliferator-activated receptor gamma signaling (AID 588536; active means well fitted curve in the direction sought with a large enough effect in the signal ratio, with a control signal flat, not every such curve was filed as active; the % refers to the signal ratio;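 further: 0% = DMSO basal wells and 100% = rosiglitazone at 2 µM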); conditions: HEK293 PPARg-UAS-bla, beta-lactamase ratio, 16 h, percent of rosiglitazone response, DMSO as zero; series mostly up to 76.7 µM
# Peroxisome proliferator-activated receptor gamma (Homo sapiens), sequence (P37231 whole entry, looked up): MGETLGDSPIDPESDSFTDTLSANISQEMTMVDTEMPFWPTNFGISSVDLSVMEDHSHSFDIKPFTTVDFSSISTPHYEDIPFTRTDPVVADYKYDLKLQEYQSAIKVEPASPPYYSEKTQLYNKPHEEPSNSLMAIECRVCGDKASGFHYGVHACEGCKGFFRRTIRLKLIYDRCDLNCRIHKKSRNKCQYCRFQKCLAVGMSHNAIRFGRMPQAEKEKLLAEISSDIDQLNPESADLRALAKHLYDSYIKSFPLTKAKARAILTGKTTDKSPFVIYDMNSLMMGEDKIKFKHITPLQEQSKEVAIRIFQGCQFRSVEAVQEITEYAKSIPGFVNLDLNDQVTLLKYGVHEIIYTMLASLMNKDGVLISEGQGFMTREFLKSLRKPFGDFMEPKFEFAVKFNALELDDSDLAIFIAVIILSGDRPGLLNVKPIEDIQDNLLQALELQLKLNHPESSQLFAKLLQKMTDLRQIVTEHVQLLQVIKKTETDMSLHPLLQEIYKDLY
# Summary of the method: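 GeneBLAzer PPAR-gamma-UAS-bla HEK293 cells in 1% charcoal/dextran-treated FBS medium were treated 16 h at 37 C with compounds. Beta-lactamase activity was read by CCF4 ratio (460/530 nm). Response was normalized to 2 uM rosiglitazone (100%) and DMSO, then Hill-fitted for EC50 and efficacy.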
# [4] = biological target: Peroxisome proliferator-activated receptor gamma (Homo sapiens) (UniProt P37231); test: qHTS assay for small molecule antagonists of peroxisome proliferator-activated receptor gamma signaling (AID 588537; active means well fitted inhibition curve with a large enough effect in the signal ratio, with a control signal flat, not every such curve was filed as active; the % refers to the signal ratio;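 further: reporter cells co-stimulated with 50 nM rosiglitazone agonist during compound treatment; % of control where 0% means no effect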); conditions: HEK293 PPARg-UAS-bla, beta-lactamase ratio, antagonist mode; series mostly up to 76.8 µM
# Summary of the method: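 PPAR-gamma-UAS-bla HEK293 cells (3000/well, 1% charcoal/dextran-stripped FBS) were preincubated 6-6.5 h at 37 C, given titrated compounds, then stimulated with 50 nM rosiglitazone for 16 h. Beta-lactamase activity was read with CCF4 dye; IC50 came from Hill fits.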
# [5] = qHTS assay for small molecule agonists of retinoid X receptor alpha signaling (AID 588544; calls by dose curve;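 on activation: 0% = DMSO basal wells and 100% = reference agonist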); conditions: HEK293T RXRa-UAS-bla, beta-lactamase reporter, 18 h; 530 nm emission
# [6] = biological target: Retinoic acid receptor RXR-alpha (Homo sapiens) (UniProt P19793); test: as above; conditions: HEK293T RXRa-UAS-bla, beta-lactamase reporter, 18 h; series mostly up to 76.7 µM
# Retinoic acid receptor RXR-alpha (Homo sapiens), sequence (P19793 whole entry, looked up): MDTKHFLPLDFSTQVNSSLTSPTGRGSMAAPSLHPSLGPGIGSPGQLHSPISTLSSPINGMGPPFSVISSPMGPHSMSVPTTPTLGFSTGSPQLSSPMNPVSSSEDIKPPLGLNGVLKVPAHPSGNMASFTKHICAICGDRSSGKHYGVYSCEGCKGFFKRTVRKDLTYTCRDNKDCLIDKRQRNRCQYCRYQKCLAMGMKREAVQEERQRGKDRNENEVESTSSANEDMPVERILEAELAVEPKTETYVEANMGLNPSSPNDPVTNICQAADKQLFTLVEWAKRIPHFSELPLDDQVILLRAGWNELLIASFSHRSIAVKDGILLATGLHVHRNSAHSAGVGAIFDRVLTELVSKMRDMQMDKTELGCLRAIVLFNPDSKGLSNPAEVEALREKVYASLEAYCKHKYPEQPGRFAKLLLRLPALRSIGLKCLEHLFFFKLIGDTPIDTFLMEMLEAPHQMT
# [7] = biological target: Thyroid hormone receptor beta (Homo sapiens) (UniProt P10828); test: qHTS assay for small molecule agonists of thyroid hormone receptor beta signaling (AID 588545; calls by dose curve); conditions: TR-UAS-bla GripTite HEK 293, beta-lactamase ratio, agonist mode, 18 h; series mostly up to 76.7 µM
# Thyroid hormone receptor beta (Homo sapiens), sequence (P10828 whole entry, looked up): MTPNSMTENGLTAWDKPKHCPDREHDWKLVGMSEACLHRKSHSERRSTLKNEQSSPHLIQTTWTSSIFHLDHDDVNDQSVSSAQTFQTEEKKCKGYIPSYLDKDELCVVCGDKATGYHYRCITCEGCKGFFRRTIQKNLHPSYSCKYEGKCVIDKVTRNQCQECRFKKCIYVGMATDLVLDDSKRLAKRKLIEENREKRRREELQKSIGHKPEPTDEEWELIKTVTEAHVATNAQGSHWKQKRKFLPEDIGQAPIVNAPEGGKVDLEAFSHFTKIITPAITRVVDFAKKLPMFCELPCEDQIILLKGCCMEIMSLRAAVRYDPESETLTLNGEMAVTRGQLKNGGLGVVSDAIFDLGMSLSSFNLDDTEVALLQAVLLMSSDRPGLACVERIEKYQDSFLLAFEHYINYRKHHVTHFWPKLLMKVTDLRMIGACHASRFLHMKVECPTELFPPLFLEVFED
# Summary of the method: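 In this cell-based screen, titrated compounds act on HEK 293 cells held in medium with 2% charcoal/dextran FBS, NEAA and pyruvate for 18 hrs at 37 C. Responses are expressed relative to T3 (10 nM) as 100% and basal DMSO as 0%.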
# [8] = qHTS assay for small molecule antagonists of retinoid X receptor alpha signaling (AID 588546; active means well fitted inhibition curve with a large enough effect in the signal ratio, with a control signal flat, not every such curve was filed as active; the % refers to the signal ratio;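 further: cells stimulated with 9-cis-retinoic acid as agonist; on the % scale 0 is the no-effect control and ±100 the full control effect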); conditions: HEK293T RXRa-UAS-bla, beta-lactamase ratio, antagonist mode; measured here: W530 green channel, cytotoxicity proxy
# Summary of the method: (§1)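 Beta-lactamase reporter inhibition, read as CCF4 fluorescence ratio (ex 405, em 460/530 nm) after 2 h at RT. HEK293T UAS-bla cells, 2500/well, were stimulated with 9-cis-RA at 500 or 100 nM final alongside test compound for 18 h at 37 C.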
# [9] = biological target: Retinoic acid receptor RXR-alpha (Homo sapiens) (UniProt P19793); test: as above; conditions: HEK293T RXRa-UAS-bla, beta-lactamase ratio, antagonist mode
# Summary of the method: as §1
# [10] = qHTS assay for small molecule activators of the p53 signaling pathway (AID 651743; active means well fitted activation curve with a large enough effect in the signal ratio, not every such curve was filed as active; the % refers to the signal ratio; further: % of control where 0% means no effect); conditions: HCT-116 p53RE-bla, beta-lactamase FRET ratio, 16 h; activation: stronger effect = higher value
# Summary of the method: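 p53RE-bla HCT-116 cells with a stably integrated beta-lactamase reporter under p53 response elements were plated, rested 5 hours at 37 C/5% CO2, then exposed to compounds in DMSO for 16 hours at 37 C. LiveBLAzer B/G FRET substrate was read after 2 hours at room temperature.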
# [11] = qHTS assay for small molecule activators of the nuclear factor-kappa B (NF-kB) signaling pathway (AID 651749; active means well fitted activation curve with a large enough effect in the signal ratio; the % refers to the signal ratio; further: % of control where 0% means no effect); conditions: NF-kB-bla ME-180 cells, beta-lactamase FRET ratio, 16 h; activation: stronger effect = higher value
# Summary of the method: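 ME-180 cells stably carrying a beta-lactamase reporter under an NF-kB response element were exposed to compound or DMSO vehicle for 16 hr at 37C, 5% CO2. Pathway activation was read by FRET, since reporter expression disrupts FRET.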
# [12] = qHTS assay for environmental chemicals that activate the Aryl hydrocarbon Receptor (AhR) signaling pathway (AID 651777); conditions: 1A2-DRE human hepatoma cells, luciferase, 24 h; activation: stronger effect = higher value; further: % of control where 0% means no effect; nearly all actives have a fitted effect of over 15% in size
# Summary of the method: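 Human hepatoma 1A2-DRE cells stably carrying a DRE/CYP1A2 promoter–luciferase reporter, 1,200 cells/well, exposed to compound 24 hr at 37 C. Luciferase read by One-Glo luminescence after 30 min at room temperature; increased signal marks AhR activation.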
# [13] = biological target: Peroxisome proliferator-activated receptor alpha (Homo sapiens) (UniProt Q07869); test: qHTS assay for small molecule agonists of the peroxisome proliferator-activated receptor alpha (PPARalpha) signaling pathway (AID 651778); conditions: PathHunter PPARalpha complementation, chemiluminescence, 6 h; max response: stronger effect = higher value; further: % of control where 0% means no effect
# Peroxisome proliferator-activated receptor alpha (Homo sapiens), sequence (Q07869 whole entry, looked up): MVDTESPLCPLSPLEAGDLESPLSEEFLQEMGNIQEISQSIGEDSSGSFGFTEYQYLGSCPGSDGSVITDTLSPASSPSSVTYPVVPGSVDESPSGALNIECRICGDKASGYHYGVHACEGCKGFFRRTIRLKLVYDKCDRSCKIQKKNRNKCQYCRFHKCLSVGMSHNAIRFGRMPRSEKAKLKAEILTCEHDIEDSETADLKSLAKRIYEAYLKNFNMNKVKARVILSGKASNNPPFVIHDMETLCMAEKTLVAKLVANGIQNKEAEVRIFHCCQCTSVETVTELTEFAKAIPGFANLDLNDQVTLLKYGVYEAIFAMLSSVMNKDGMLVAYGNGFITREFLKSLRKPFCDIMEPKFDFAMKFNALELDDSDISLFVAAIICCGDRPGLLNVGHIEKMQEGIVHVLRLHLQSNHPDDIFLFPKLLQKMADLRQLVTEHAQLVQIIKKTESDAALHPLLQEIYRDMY
# Summary of the method: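 Cells plated at 2,000/well and held overnight at 37 C, 5% CO2, then compound added by pin tool for 6 hr; after PathHunter detection reagent and 60 min at room temperature, chemiluminescence from enzyme complementation was read.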
# [14] = qHTS assay for small molecule agonists of the antioxidant response element (ARE) signaling pathway measured by Nrf2-dependant transcriptional activity - cell viability counter screen (AID 720653; active means well fitted curve in the direction sought with a large enough effect in the repeat runs; an effect the other way counts as inactive or inconclusive; further: on the % scale 0 is the no-effect control and ±100 the full control effect); conditions: ARE-bla HepG2 viability, CellTiter-Glo ATP luminescence, 16 h; max response: stronger effect = lower value
# Summary of the method: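 ARE-bla HepG2 cells (2,000/well) rested 5 hrs at 37C/5% CO2, then exposed to compounds in DMSO for 16 hrs. Viability was read in the same wells as intracellular ATP by luminescence, 30 min at room temperature after reagent addition.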
# [15] = qHTS assay for cell viability of HEK293 cells (AID 743288); conditions: ATP luminescence (CellTiter-Glo), 18 h; max response: stronger effect = lower value; further: on the % scale 0 is the no-effect control and ±100 the full control effect; nearly all actives have a fitted effect of over 50% in size
# Summary of the method: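 The Tox21 protocol used parental HEK293 cells treated for 18 h at 37 C with compounds delivered by pintool; ATP-coupled luminescence after 30 min at room temperature gave viability.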
# [16] = qHTS assay for cell viability of the p53RE-bla HCT-116 cell line (AID 743292); conditions: p53RE-bla HCT-116 viability, ATP luminescence, 16 h; series mostly up to 95 µM; further: on the % scale 0 is the no-effect control and ±100 the full control effect; nearly all actives have a fitted effect of over 55% in size
# Summary of the method: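 CellSensor p53RE-bla HCT-116 cells (4,000/well) pre-incubated 5 h at 37 C, then exposed to compounds in DMSO for 16 h at 37 C. Viability read as ATP content by CellTiter-Glo luminescence after 30 min at room temperature.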
# [17] = biological target: Nuclear receptor subfamily 1 group I member 2 (Rattus norvegicus) (UniProt Q9R1A7); test: qHTS assay for small molecule activators of the rat pregnane X receptor (rPXR) signaling pathway (AID 651751; call rule not given here; further: 0% is about no effect); conditions: rPXR reporter cells, luciferase (One-Glo), 24 h
# Nuclear receptor subfamily 1 group I member 2 (Rattus norvegicus), sequence (Q9R1A7 whole entry, looked up): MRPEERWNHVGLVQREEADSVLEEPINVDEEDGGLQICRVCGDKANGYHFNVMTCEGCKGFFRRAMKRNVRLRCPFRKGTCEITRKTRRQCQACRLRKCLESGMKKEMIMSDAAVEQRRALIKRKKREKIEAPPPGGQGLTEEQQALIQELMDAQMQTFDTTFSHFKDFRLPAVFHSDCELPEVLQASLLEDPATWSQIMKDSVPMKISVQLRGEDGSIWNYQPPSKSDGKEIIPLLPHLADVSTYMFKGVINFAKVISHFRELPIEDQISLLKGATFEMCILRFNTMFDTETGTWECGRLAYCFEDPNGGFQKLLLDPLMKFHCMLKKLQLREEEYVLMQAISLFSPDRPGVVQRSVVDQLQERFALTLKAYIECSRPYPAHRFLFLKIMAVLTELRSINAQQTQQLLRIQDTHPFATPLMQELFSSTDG
# [18] = qHTS assay for small molecule activators of the human pregnane X receptor (PXR) signaling pathway (AID 720659; call rule not given here; further: 0% is about no effect); conditions: DPX-2 HepG2 CYP3A4-luciferase, 24 h; series mostly up to 92.3 µM
# [19] = biological target: Thyroid hormone receptor beta (Homo sapiens) (UniProt P10828); test: qHTS assay for small molecule antagonists of thyroid hormone receptor beta signaling (AID 588547; active means well fitted inhibition curve with a large enough effect in the signal ratio, with a control signal flat, not every such curve was filed as active; the % refers to the signal ratio;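 further: cells stimulated with 0.4 nM T3 agonist during compound exposure; on the % scale 0 is the no-effect control and ±100 the full control effect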); conditions: TR-UAS-bla HEK293, beta-lactamase ratio, antagonist mode, 18 h
# Summary of the method: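 TR-UAS-bla GripTite HEK293 cells in 2% charcoal/dextran FBS medium were preincubated 4 h at 37 C, given compound (0.59 nM to 92 uM) plus 0.4 nM T3 (final) for 18 h, then CCF4 for 2 h at RT; Hill fit gave IC50.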
# [20] = qHTS assay for small molecule agonists of the antioxidant response element (ARE) signaling pathway measured by Nrf2-dependant transcriptional activity (AID 720636; active means well fitted curve in the direction sought with a large enough effect in the repeat runs; an effect the other way counts as inactive or inconclusive; further: % of control where 0% means no effect); conditions: ARE-luc HepG2, Nrf2 luciferase reporter, 16 h; series mostly up to 92.4 µM
# Summary of the method: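 ARE-luc HepG2 cells carrying an Nrf2-responsive luciferase reporter, in medium with 1% dialyzed FBS, exposed to compound for 16 hr at 37 C, 5% CO2. Luminescence read 30 min after ONE-Glo addition.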
SMILES,activation [1],max response [2],outcome [3],Potency [4],max response [5],Potency [6],Potency [7],max response [8],max response [9],activation [10],activation [11],activation [12],max response [13],max response [14],max response [15],Potency [16],max response [17],outcome [18],activity change % (negative = inhibition) [19],Potency [20]
CO[Si](OC)(OC)c1ccccc1,-5.49% (inactive),44.5%,inactive,inactive,-13.7%,inactive,inactive,-3.5%,-6.99% (inactive),-3.17% (inactive),0.204% (inactive),1.89% (inactive),-1.36% (inactive),-0.0462% (inactive),-0.551% (inactive),inactive,-6.78% (inactive),inactive,,
O=C1CCCCCCCCCCC1,-8.83% (inactive),31.3%,inactive,inactive,-19.7%,inactive,inactive,-10.4%,4.14% (inactive),-4.42% (inactive),,0.997% (inactive),-0.988% (inactive),-14.8% (inactive),-4.39% (inactive),inactive,0.58% (inactive),inactive,4.81% (inactive),inactive
CCCCCCCCCCCCCC(=O)OC,-4.01% (inactive),-19.8%,inactive,inactive,0.848%,inactive,inactive,-10%,-1.05% (inactive),,0.501% (inactive),0.0228% (inactive),0.157% (inactive),-15.8% (inactive),4.18% (inactive),inactive,2.49% (inactive),inactive,3.36% (inactive),inactive
CC/C=C/CCCCCCCCCCOC(C)=O,2.34% (inactive),25.9%,inactive,inactive,-22.5%,inactive,inactive,,,,,-0.59% (inactive),-1.44% (inactive),-0.636% (inactive),-7.88% (inactive),inactive,3.81% (inactive),inactive,4.15% (inactive),inactive
CN=C(N)NCC1CCOC1 (configuration not stated),-0.0864% (inactive) and -2.61% (inactive),42%,inactive,inactive,-7.78%,inactive,inactive,-4.8%,8.29% (inactive),20.9% (inactive) and -3.95% (inactive),-4.18% (inactive),14.3% (inactive) and -0.391% (inactive),-3.68% (inactive) and 0.552% (inactive),-1.14% (inactive),-9.41% (inactive),inactive,-8.95% (inactive) and -6.71% (inactive),inactive,-7.34% (inactive),inactive
